Screening results deposited in PubChem by several laboratories.
This is a sample that favours compounds with a hit; in the whole collection about 4.3% have one here.
FAS-TE inh – blocks the thioesterase domain of human fatty acid synthase | hit rate 0.67% among 360,000 | P49327 | AID 602261 | recombinant FAS-TE, OMFH fluorogenic substrate, fluorescence endpoint | inhibition, % at 15 µM;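 active = compounds whose normalised, plate-corrected inhibition of enzyme fluorescence in the single-dose primary screen is 50% or more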;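 note: 0% = DMSO with enzyme and 100% = substrate without enzyme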
sPLA2-III inh – Inhibits HGIII-sPLA2 liposome hydrolysis, primary screen. hit rate 0.56% among 370,000. QFRET BODIPY PC-A2 liposome hydrolysis, fluorescence. inhibition, % at 12.2 µM;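 active = inhibition above mean plus 3 SD of compounds lying within the high and low control bounds, cut at about 19% in these data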;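 note: 0% = median of test compound wells and 100% = no enzyme DMSO wells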
Target sequence (Q9NZ20 whole entry, looked up): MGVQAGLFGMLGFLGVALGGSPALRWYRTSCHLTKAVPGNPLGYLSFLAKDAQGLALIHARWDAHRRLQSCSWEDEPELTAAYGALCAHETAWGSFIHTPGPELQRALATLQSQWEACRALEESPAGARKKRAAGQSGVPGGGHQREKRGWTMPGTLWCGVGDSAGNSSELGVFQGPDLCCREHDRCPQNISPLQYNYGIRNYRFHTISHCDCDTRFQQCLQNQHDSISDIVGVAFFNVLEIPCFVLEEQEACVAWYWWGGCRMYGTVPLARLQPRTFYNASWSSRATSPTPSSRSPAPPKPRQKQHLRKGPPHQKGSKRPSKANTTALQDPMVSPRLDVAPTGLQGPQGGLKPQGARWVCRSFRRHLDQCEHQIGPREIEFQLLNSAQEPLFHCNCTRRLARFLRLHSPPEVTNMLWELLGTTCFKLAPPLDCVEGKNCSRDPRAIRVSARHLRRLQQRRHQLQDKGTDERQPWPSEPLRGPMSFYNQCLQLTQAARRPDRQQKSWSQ
GRIN3A LBD mod – NR3A (human) ligand-binding domain modulation; NR3A LBD differential scanning fluorimetry, Tm shift; 0% = protein alone, 100% = glycine-bound protein; Tm shift relative to glycine control, % at 25 µM; hit rate 2.5% among 340,000; AID 1259313;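 active = melting temperature shift of at least 10% of the positive control shift, at one fixed dose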
ADAM17 inh – inhibitors of human ADAM17; hit rate 0.83% among 370,000; inhibition, % at 6.95 µM; recombinant ADAM17, EDANS/DABCYL FRET peptide cleavage;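 active = inhibition above the mean of compounds lying between control limits plus 3 SD, set per campaign, cut at about 8.5% in these data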;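 note: 0% = DMSO-only wells as the low control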
ADAM10 inh – inhibits human ADAM10. O14672. recombinant ADAM10, EDANS/DABCYL FRET peptide cleavage, 3 h. inhibition, % at 7 µM. hit rate 0.62% among 370,000;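 active = inhibition above a per-campaign cutoff equal to the mean of compounds falling between control-based bounds plus 3 SD, cut at about 20% in these data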;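 note: 0% = DMSO wells while the 100% control is not disclosed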
FAS-TE inh conf – confirmation of human fatty acid synthase thioesterase inhibitors. shares compounds with FAS-TE inh. recombinant FAS-TE, OMFH fluorogenic substrate, fluorescence. inhibition, % at 15 µM. hit rate 45% among 2,300. AID 624325;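 active = compounds inhibiting the enzyme by at least 50% at 15 µM in any one of the replicates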;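 note: 0% = enzyme with DMSO only and 100% = wells lacking enzyme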
* = called active by the depositor.

CC(=O)c1cc(-c2cccc(Cl)c2O)c(=O)n2c1CCC2 was read as sPLA2-III inh 6, ADAM17 inh -7 and ADAM10 inh -9.
`CCOC(=O)N1CCN(C(=O)C[C@H]2C[C@@]3(C(=O)OC)C(=C[C@H](C(C)C)O[C@@H]3C3CC3)N(CCc3ccc(OC)c(OC)c3)C2=O)CC1` gave sPLA2-III inh -7, ADAM17 inh -1 and ADAM10 inh 1.
For COC(=O)c1cc(-c2cccc3ccccc23)c(=O)n2c1CCC2 the results were sPLA2-III inh 3, ADAM17 inh -20 and ADAM10 inh -64.
`C=CCN1c2ccccc2[C@]23C[C@@H](C(=O)OC)N(C(=O)NCCC)C2=NC(C(=O)OC)=C(C(=O)OC)[C@H]13` gave FAS-TE inh 79*, sPLA2-III inh -8, GRIN3A LBD mod -2, ADAM17 inh 3, ADAM10 inh 8 and FAS-TE inh conf 31.
Screening CC(C)(C)C(=O)OC12CCCN(C1)/C(=C/c1ccc(Cl)cc1)C2 (configuration not stated) returned sPLA2-III inh 5, ADAM17 inh -1 and ADAM10 inh -12.
Screening CS(=O)(=O)c1nc2ccccc2n1Cc1ccccc1 returned FAS-TE inh -4, sPLA2-III inh 7, GRIN3A LBD mod 1, ADAM17 inh -2 and ADAM10 inh 2.
For O=C1NC(Cc2ccccc2)c2nc3ccc(Cl)cc3c(=O)n2-c2cc3ccccc3cc21 (configuration not stated) the results were FAS-TE inh 78*, sPLA2-III inh -1, ADAM17 inh 0, ADAM10 inh -1 and FAS-TE inh conf 11.
For COc1ccc(S(=O)(=O)Nc2cccc(-c3ccc(N4CCCCCC4)nn3)c2)cc1OC the results were FAS-TE inh 54*, sPLA2-III inh -29, GRIN3A LBD mod -3, ADAM17 inh 1, ADAM10 inh 11 and FAS-TE inh conf 47.
For O=[N+]([O-])c1cccc(OCCN2CCC(Cc3ccccc3)CC2)c1 the results were FAS-TE inh 63*, sPLA2-III inh -1, GRIN3A LBD mod 1, ADAM17 inh -1, ADAM10 inh 6 and FAS-TE inh conf 67*.
For O=C(NC(NC(=S)Nc1c(Cl)cccc1Cl)C(Cl)(Cl)Cl)c1cccc([N+](=O)[O-])c1 (configuration not stated) the results were FAS-TE inh 55*, sPLA2-III inh 10, GRIN3A LBD mod 9, ADAM17 inh 2, ADAM10 inh 3 and FAS-TE inh conf 7.
Screening O=C(CSc1ncnc2c1cnn2-c1ccccc1)NC1CCCC1 returned FAS-TE inh 61*, sPLA2-III inh 15, GRIN3A LBD mod 1, ADAM17 inh -3, ADAM10 inh -4 and FAS-TE inh conf 55*.
`COc1ccccc1[C@@H]1C(c2cccc(C)c2)=NN(c2ccc(Br)cc2)[C@H]1C(=O)N1CCOC1=O` gave FAS-TE inh 62*, sPLA2-III inh 7, GRIN3A LBD mod -1, ADAM17 inh -79, ADAM10 inh -278 and FAS-TE inh conf 17.
Screening CC[C@@]12C(=O)N(c3ccc(OC)cc3)C(=O)N1[C@H](c1ccc(Cl)cc1)[C@@H]1C(=O)N(C3CCCCC3)C(=O)[C@@H]12 returned FAS-TE inh 67*, sPLA2-III inh 0, GRIN3A LBD mod -5, ADAM17 inh -1, ADAM10 inh 6 and FAS-TE inh conf 42.
For O=[N+]([O-])c1ccc(/C=N/Nc2nc(N3CCOCC3)nc(N3CCOCC3)n2)cc1 the results were FAS-TE inh 50* and FAS-TE inh conf 23.
For O=C1OCCN1C(=O)[C@H]1[C@H](c2ccc(F)cc2)C(c2cccc(Cl)c2)=NN1c1ccc(Br)cc1 the results were FAS-TE inh 73*, sPLA2-III inh 0, GRIN3A LBD mod 25*, ADAM17 inh inactive, ADAM10 inh inactive and FAS-TE inh conf 21.
Screening CN(Cc1ccccc1)C(=O)OCc1cn(Cc2ccc(F)c(F)c2)nn1 returned sPLA2-III inh -2, ADAM17 inh 1 and ADAM10 inh 3.
O=C(N/N=C/c1cccnc1)c1cccc(Br)c1 was read as FAS-TE inh -3, sPLA2-III inh 0, GRIN3A LBD mod -7, ADAM17 inh 3 and ADAM10 inh 2.
For Cc1ccc2nc(/N=C(\N)NC(=O)N3c4ccccc4Sc4ccccc43)nc(C)c2c1 the results were FAS-TE inh 55*, sPLA2-III inh 6, GRIN3A LBD mod -1, ADAM17 inh -5, ADAM10 inh -8 and FAS-TE inh conf -5.
`CCOc1ccccc1NC(=O)c1nc(S(=O)(=O)Cc2cccc(C)c2)ncc1Cl` gave FAS-TE inh 58*, sPLA2-III inh 3, GRIN3A LBD mod 0, ADAM17 inh -2, ADAM10 inh 5 and FAS-TE inh conf 48*.
For CCCOc1ccc(N2C(=O)CC(SC(=N)N3N=C(c4ccccc4)CC3c3ccccc3)C2=O)cc1 (configuration not stated) the results were FAS-TE inh 69*, sPLA2-III inh -2, GRIN3A LBD mod -16, ADAM17 inh -6, ADAM10 inh -13 and FAS-TE inh conf 15.
`COc1cc(OC)c(N(C)S(=O)(=O)c2cccc(C(=O)Nc3nccs3)c2)cc1Cl` gave FAS-TE inh 66*, sPLA2-III inh -7, GRIN3A LBD mod -6, ADAM17 inh 3, ADAM10 inh 2 and FAS-TE inh conf 14.
Cc1ccc(NC(=O)CN(C)S(=O)(=O)c2ccc3c(c2)c(=O)n(C)c(=O)n3C)cc1 was read as FAS-TE inh -4, sPLA2-III inh 4, GRIN3A LBD mod 2, ADAM17 inh 0 and ADAM10 inh -3.
CCCCCCc1cc2cc(-c3nnc(-c4cc(OC)c(OC)c(OC)c4)o3)c(=O)oc2cc1O was read as GRIN3A LBD mod -4.
COc1ccc(C(=O)Nc2ccccc2N2CCCCC2)cc1[N+](=O)[O-] was read as FAS-TE inh 57*, sPLA2-III inh -1, GRIN3A LBD mod -10, ADAM17 inh 1, ADAM10 inh 5 and FAS-TE inh conf 31.
Cc1ccc(-n2[nH]c(C)c(/C=N/Nc3ccc([N+](=O)[O-])cc3[N+](=O)[O-])c2=O)cc1C was read as FAS-TE inh 55*, sPLA2-III inh 1, GRIN3A LBD mod 20*, ADAM17 inh -1, ADAM10 inh -2 and FAS-TE inh conf 41*.
N#Cc1ccc(CSc2nnc(-c3ccccn3)n2-c2ccccc2)cc1 was read as FAS-TE inh -8, sPLA2-III inh -7, GRIN3A LBD mod 0, ADAM17 inh 1 and ADAM10 inh -15.
